In PubChem BioAssay one finds composite z-score and z-score data, which are given here for 5 compounds.

Test [1] in a line: binders of probe aFSTL3 on microarray, primary screen, stem cell growth factor project, biochemical, small-molecule microarray, fluorescence 635/667 (AID 1064).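 Further: measures binding of the biotinylated anti-FSTL3 antibody to printed compounds.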 The following applies: higher = more signal.
Test [2] in a line: binders from COS7 lysate, DM2A8 probe, primary screen, torsin A project, cell lysate, small-molecule microarray, fluorescence 635/667 (AID 1065). The conditions noted are these: higher = more signal, COS7 lysate expressing mutant human TOR1A.
Test [3] can be described thus: binders of probe aFGF2 on microarray, primary screen, stem cell growth factor project, biochemical, small-molecule microarray, fluorescence 635/667 (AID 1067).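 Further: measures binding of biotinylated aFGF2 protein to printed compounds on slides; z-score merges feature fluorescence and signal-to-noise across triplicate slides.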 The conditions noted are these: higher = more signal.
Test [4] is described as follows: binders of probe aFGF10 on microarray, primary screen, stem cell growth factor project, biochemical, small-molecule microarray, fluorescence 635/667 (AID 1071).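 Further: score merges 667 nm spot intensity and signal to noise from triplicate slides.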 The conditions noted are these: higher = more signal.
For test [5], the target named is Neurogenic locus notch homolog protein 2 (Homo sapiens) (UniProt Q04721). The test is described as follows: Notch2 binders on small-molecule microarrays, primary screen, biochemical, small-molecule microarray, 635 nm fluorescence, stem cell growth factors (AID 1073). The following applies: Notch2 binding, higher = more signal.
Test [6] deals with Pro-neuregulin-1, membrane-bound isoform (Homo sapiens) (UniProt Q02297). Kind of test: NRG1 binders on small-molecule microarrays, primary screen, psychiatric disease protein project, biochemical, small-molecule microarray, fluorescence 635/667 (AID 1075).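 Further: score combines 667 nm spot fluorescence with signal to noise.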 The conditions noted are these: NRG1 binding, 635 nm fluorescence, higher = more signal.
Test [7] deals with Neuregulin-1 EGF-like domain. Kind of test: binders of neuregulin-1 EGF-like domain, primary screen, biochemical, small-molecule microarray, 635 nm fluorescence (AID 1081).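 Further: binding of the protein to compounds printed on small-molecule microarray slides.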 The conditions noted are these: small-molecule microarray binding, higher = more signal.
Test [8] can be described thus: FRG1 promoter luciferase signal modulators, primary screen, FRG1 inhibition for FSHD, cell-based, C2C12 myotubes, firefly/Renilla luciferase, luminescence (AID 1084). The following applies: higher = more signal, called active from +8 up or from −8 down.
Test [9] in a line: binders of probe aFST on microarray, primary screen, stem cell growth factor project, biochemical, small-molecule microarray, fluorescence 635/667 (AID 1086).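 Further: score merges 667 nm fluorescence with signal-to-noise of each printed compound spot.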 The following applies: higher = more signal.
The nature of test [10]: binders of probe aHhip on microarray, primary screen, stem cell growth factor project, biochemical, small-molecule microarray, fluorescence 635/667 (AID 1087).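 Further: score merges spot fluorescence at 667nm with spot signal to noise ratio.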 The following applies: higher = more signal.
Test [11] relates to PRMT1 (protein arginine N-methyltransferase 1). The test is described as follows: PRMT1 binders on small-molecule microarrays, primary screen, biochemical, small-molecule microarray, 635 nm fluorescence (AID 1088).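 Further: binding of Prmt1 protein to compounds spotted on small-molecule microarray slides.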 The following applies: small-molecule microarray binding, higher = more signal.
Test [12] can be described thus: yeast growth modulation, basal conditions, primary screen, YJM789 clinical isolate, OD600, 24 h (AID 1089).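 Further: growth of clinical yeast isolate S. cerevisiae YJM 789 seeded 1000 cells per well; test concentration not given here.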 The conditions noted are these: S. cerevisiae YJM789 growth, higher = more signal, called active from +8 up or from −8 down.
Test [13] in a line: fission yeast growth modulation, primary screen, strain 972, OD600, 24 h, no modulator (AID 1090).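 Further: basal condition with compound alone and no growth modifier present; test concentration not given here.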 The conditions noted are these: S. pombe 972 growth, higher = more signal, called active from +8 up or from −8 down.
Test [14] in a line: S. cerevisiae growth modulation with rapamycin, primary screen, strain BY4716, OD600, 96 h (AID 1091). Further: test concentration not given here. The following applies: higher = more signal, called active from +8 up or from −8 down.
Test [15] addresses Torsin-1A-interacting protein 2 (Homo sapiens) (UniProt Q8NFQ8). Kind of test: LULL1 binders on small-molecule microarray, primary screen, cell lysate, human LULL1 lysate, 635/667 nm fluorescence (AID 1092).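 Further: probe is lysate of COS7 cells overexpressing human LULL1; score merges per-feature 667 nm fluorescence with signal-to-noise.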 The conditions noted are these: hLULL1 lysate binding, 635 nm fluorescence, higher = more signal.
The nature of test [16]: E. coli growth modulation, two-sided OD650, primary screen, E. coli filamentation project, strain DRC41, 24 h (AID 1093).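 Further: MC1000 strain lacking acrAB efflux and sulA so SOS filamentation is blocked; test concentration not given here.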 The following applies: OD650, 24 h, higher = more signal, called active from +8 up or from −8 down.
Test [17] can be described thus: small-molecule microarray binders of probe aLefty2, primary screen, biochemical, biotinylated probe, 635/667 nm fluorescence (AID 1094).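 Further: score merges spot fluorescence near 667 nm with spot signal-to-noise ratio.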 The conditions noted are these: higher = more signal.
Test [18] has as its system Noggin (protein binding on small-molecule microarray). Kind of test: Noggin binders on small-molecule microarray, primary screen, biochemical, 635/667 nm fluorescence (AID 1095).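 Further: score merges 667 nm feature fluorescence with signal to noise over triplicate slides.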 The conditions noted are these: 635 nm fluorescence, higher = more signal.
The target in test [19] is Neurogenic locus notch homolog protein 3 (Homo sapiens) (UniProt Q9UM47). The test is described as follows: NOTCH3 binders on small-molecule microarray, primary screen, biochemical, 635/667 nm fluorescence (AID 1096). The following applies: NOTCH3 binding, 635 nm fluorescence, higher = more signal.
The nature of test [20]: small-molecule microarray binders of probe aEGFR, primary screen, biochemical, biotinylated probe, 635/667 nm fluorescence (AID 1097).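 Further: probe is a biotinylated anti-EGFR antibody binding compounds printed on slides; score combines fluorescence near 667 nm and signal to noise of each spot.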 The conditions noted are these: higher = more signal.

SMILES strings stand for the structures. Activity calls are given as the source filed them.

Neurogenic locus notch homolog protein 3 (Homo sapiens), sequence (Q9UM47 whole entry, looked up): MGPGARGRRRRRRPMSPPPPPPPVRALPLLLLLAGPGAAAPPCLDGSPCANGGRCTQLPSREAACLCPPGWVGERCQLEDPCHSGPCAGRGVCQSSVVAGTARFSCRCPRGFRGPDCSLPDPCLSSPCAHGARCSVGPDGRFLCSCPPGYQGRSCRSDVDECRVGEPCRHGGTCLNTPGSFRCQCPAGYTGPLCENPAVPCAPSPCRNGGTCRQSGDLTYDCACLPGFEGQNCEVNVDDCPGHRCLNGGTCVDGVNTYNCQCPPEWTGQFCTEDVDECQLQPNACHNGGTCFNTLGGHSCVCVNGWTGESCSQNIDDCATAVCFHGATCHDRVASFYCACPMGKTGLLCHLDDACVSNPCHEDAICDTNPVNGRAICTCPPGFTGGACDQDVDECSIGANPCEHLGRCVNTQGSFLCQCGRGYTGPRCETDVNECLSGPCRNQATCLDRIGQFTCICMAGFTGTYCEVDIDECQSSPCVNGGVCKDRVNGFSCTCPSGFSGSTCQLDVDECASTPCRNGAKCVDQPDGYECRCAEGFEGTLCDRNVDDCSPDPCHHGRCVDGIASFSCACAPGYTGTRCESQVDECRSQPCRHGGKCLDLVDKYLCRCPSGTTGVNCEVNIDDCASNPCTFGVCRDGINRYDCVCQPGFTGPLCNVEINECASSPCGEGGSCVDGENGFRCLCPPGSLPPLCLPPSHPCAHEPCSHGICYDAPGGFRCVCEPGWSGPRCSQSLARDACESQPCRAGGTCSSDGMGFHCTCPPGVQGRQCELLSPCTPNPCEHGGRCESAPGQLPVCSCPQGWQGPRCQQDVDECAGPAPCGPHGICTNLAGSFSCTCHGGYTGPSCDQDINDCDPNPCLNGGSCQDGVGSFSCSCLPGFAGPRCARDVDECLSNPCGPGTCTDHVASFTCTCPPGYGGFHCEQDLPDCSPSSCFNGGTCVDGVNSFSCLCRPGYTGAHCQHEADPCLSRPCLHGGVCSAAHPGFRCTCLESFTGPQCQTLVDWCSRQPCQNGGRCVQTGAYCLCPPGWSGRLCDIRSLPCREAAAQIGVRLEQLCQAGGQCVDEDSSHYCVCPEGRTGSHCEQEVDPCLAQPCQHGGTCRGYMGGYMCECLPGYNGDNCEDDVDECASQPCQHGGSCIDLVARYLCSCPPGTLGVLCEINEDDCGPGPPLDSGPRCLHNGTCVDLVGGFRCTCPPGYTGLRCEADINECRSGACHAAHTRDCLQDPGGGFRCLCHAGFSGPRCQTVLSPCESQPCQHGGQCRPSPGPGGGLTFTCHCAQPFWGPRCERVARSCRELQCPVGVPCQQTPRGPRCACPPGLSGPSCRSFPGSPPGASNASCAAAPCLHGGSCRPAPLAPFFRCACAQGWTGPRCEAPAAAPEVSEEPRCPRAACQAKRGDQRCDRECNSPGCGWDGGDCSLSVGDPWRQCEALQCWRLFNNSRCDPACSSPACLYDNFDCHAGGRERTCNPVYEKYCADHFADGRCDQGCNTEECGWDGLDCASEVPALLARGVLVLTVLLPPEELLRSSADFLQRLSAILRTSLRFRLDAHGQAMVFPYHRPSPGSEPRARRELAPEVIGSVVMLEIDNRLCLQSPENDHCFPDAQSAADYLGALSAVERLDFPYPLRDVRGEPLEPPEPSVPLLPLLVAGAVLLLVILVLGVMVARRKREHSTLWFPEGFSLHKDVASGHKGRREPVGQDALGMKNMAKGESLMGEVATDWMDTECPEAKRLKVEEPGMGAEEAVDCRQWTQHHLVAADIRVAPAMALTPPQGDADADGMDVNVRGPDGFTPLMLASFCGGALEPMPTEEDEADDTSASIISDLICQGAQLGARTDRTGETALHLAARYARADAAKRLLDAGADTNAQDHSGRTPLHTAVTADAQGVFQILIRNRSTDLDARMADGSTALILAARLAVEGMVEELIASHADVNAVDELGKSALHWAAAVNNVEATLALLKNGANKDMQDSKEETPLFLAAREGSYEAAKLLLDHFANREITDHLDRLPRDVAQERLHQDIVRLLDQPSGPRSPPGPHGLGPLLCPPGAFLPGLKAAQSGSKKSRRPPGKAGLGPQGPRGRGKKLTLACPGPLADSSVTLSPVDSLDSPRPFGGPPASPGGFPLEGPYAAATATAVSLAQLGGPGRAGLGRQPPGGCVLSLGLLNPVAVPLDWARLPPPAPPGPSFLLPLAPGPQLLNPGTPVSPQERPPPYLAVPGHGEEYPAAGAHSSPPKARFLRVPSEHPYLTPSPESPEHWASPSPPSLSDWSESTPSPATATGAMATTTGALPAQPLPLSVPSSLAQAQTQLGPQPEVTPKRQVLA
Pro-neuregulin-1, membrane-bound isoform (Homo sapiens), sequence (Q02297 whole entry, looked up, the tested form may be a part, canonical isoform): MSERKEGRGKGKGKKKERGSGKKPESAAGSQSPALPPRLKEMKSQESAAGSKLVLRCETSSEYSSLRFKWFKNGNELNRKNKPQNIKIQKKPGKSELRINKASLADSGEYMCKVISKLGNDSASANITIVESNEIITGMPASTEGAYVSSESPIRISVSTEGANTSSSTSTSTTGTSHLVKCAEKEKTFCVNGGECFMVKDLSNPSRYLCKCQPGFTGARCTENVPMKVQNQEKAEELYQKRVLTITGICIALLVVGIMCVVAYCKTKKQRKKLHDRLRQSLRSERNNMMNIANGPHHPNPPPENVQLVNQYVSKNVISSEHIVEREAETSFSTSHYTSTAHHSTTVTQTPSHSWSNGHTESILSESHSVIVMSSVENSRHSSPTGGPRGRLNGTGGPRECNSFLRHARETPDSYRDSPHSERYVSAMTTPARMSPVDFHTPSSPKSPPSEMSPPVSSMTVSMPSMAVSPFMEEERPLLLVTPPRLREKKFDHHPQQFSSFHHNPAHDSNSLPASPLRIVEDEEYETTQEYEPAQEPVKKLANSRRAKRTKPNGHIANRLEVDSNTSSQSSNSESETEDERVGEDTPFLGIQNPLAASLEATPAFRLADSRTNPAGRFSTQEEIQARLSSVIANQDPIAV
Torsin-1A-interacting protein 2 (Homo sapiens), sequence (Q8NFQ8 whole entry, looked up): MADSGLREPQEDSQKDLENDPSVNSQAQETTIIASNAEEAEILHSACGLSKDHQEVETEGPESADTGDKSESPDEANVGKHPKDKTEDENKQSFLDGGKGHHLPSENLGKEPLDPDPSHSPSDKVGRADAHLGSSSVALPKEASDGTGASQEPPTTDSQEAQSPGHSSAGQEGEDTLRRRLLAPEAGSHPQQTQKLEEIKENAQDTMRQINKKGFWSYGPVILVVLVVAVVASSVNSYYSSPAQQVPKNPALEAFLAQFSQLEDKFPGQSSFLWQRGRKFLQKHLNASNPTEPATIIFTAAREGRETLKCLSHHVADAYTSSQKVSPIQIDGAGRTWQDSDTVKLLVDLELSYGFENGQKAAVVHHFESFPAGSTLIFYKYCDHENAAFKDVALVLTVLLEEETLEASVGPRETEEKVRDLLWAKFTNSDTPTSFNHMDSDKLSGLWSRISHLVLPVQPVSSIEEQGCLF

In the case of `COC(=O)[C@@]1(Cc2ccc(F)cc2)[C@H]2c3cc(C(=O)N4CCCC4)n(Cc4cc(F)cc5c4OCOC5)c3C[C@H]2CN1C(=O)c1ccccc1`, the composite z-score in test [1] was 0.653; in test [2], -0.622; in test [3], 0.13; in test [4], 0.816; in test [5] it was 1.75; in test [6], 1.69. The composite z-score was determined as 0.102 in test [7]; 1.56 in test [9]; 0.0759 in test [10]; 0.272 in test [11]; 0.423 in test [15]; 0.299 in test [17]. Further, the values for the composite z-score in test [18], in test [19] and in test [20] were 0.739, 1.12 and 0.36, respectively. The z-score was 0.869 (inactive) in [8]; 0.494 (inactive) in [12]; 1.57 (inactive) in test [13]; 3.33 (inactive) in test [14]; -0.0269 (inactive) in test [16].

Turning to `[N-]=[N+]=Nc1ccccc1C[C@@]1(C(=O)NCc2ccccc2)N=C(c2ccc(OCCCO)cc2)O[C@@H]1c1ccccc1N=[N+]=[N-]`, the composite z-score in test [1] is 0.581; in [2], 0.504; in test [3], 0.0678; in test [4], 1.04; in test [5], 1.09; in test [6], 0.966. The composite z-score in [7] is 1.06; in test [9], 0.602; in test [10] it was -0.175; in test [11], 1.58; in test [15], 1.69; in test [17], 0.469. Further, the composite z-score in test [18] stood at 1.2; in test [19], 0.762; in test [20], 0.0883. In addition, the z-score in test [8] is -1.24 (inactive); in test [12] it was -0.642 (inactive); in [13], -0.468 (inactive); in test [14], 5.27 (inactive); in [16] it was 0.0498 (inactive).

Regarding `C=CCNC(=O)[C@@H]1[C@H]2C(=O)O[C@H](c3ccccc3)[C@H](c3ccccc3)N2[C@H](c2ccc(OCCO)cc2)[C@@]12C(=O)Nc1ccc(C#CC3(O)CCCCCC3)cc12`, the composite z-score is 0.0068 in test [1]; 0.927 in test [2]; -0.0765 in test [3]; 0.592 in test [4]; 1.21 in [5]; 1.29 in [6]. The composite z-score in [7] is 1.29; in [9], 0.551; in [10], -0.0994; in test [11], 1.45; in test [15], 2.55; in [17], 0.0208. The composite z-score was 1.03 in test [18], 1.07 in test [19] and 0.0519 in test [20]. Moreover, the z-score is 0.803 (inactive) in [8]; 1.84 (inactive) in [12]; 0.267 (inactive) in test [13]; 4.71 (inactive) in test [14]; 1.2 (inactive) in test [16].

Turning to `CC1CC/C=C\[C@H]2OC34C=CCN(CCN5CCOCC5)C(=O)[C@H]3N(CCCO)C(=O)[C@@H]4C2C(=O)O1` (stereo not given in full), the composite z-score was -0.215 in test [1]; 0.0721 in test [2]; -0.183 in [3]; -0.0957 in [4]; -0.475 in [5]; -0.376 in test [6]. The composite z-score in test [7] was 1.07; in test [9], -0.354; in [10], -0.0994; in test [11] it was -0.536; in [15], -0.299; in test [17], -0.21. In addition, the composite z-score in [18] was -0.639; in test [19], -0.271; in [20], -0.239. The z-score was 0.149 (inactive) in [8]; 0.236 (inactive) in [12]; -0.218 (inactive) in test [13]; 0.585 (inactive) in [14]; -0.546 (inactive) in test [16].

Regarding `NC(=O)N1C(=O)C2C(C1=O)C1C=C(CCCO)C2C(c2ccc(CN3CCCC3)cc2)N1Cc1cc2c(cc1Br)OCO2` (stereo not given), the composite z-score in test [1] is 0.117; in test [2] it was 0.19; in test [3], -0.0909; in [4] it was -0.0906; in test [5], -0.362; in test [6], -0.311. Moreover, the composite z-score in test [7] is 0.626; in test [9], -0.369; in [10] it was -0.476; in test [11], 0.964; in test [15], 0.835; in test [17], -0.128. Also, the figures for the composite z-score in test [18], in [19] and in [20] were 0.208, -0.788 and -0.211, respectively. The z-score in [8] was -0.905 (inactive); in [12], -2.23 (inactive); in test [13], -0.251 (inactive); in [14], -0.665 (inactive); in [16], 0.181 (inactive).
